Compounds with a hit are over-represented: about 1.6% of the library has one in this group of screens.
KCNQ2 pot = potentiators of rat KCNQ2 potassium channel; O88943; CHO-K1 KCNQ2, FluxOR thallium flux fluorescence; active compounds read high; B-score at 10 µM; 310,000 compounds, 0.54% hits;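 active means fluorescence ratio B-score at least 3 SD of library B-scores, with initial fluorescence B-score within 3 of them, cut at about 5.3 in these data; same plate scores as AID 2156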;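 further: B-score of peak minus minimum over baseline fluorescence ratio after K+ and Tl+ stimulus; positive B-score means potentiation of KCNQ2 with more thallium influx and brighter signal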
KCNQ2 block = blocks the rat KCNQ2 potassium channel; O88943; CHO-K1 KCNQ2, FluxOR thallium flux, 20 min; active compounds read low; 310,000 compounds, 1.1% hits; B-score at 10 µM;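 active means fluorescence ratio B-score at most minus 3 library SDs, with starting brightness B-score within 2 library SDs, cut at about -5.5 in these data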
Hits are given with their value; 0 = inactive; - = no result shown.

SMILES	KCNQ2 pot	KCNQ2 block
COc1cccc(C(=O)NCC(=O)N2CCC3(CC2)NCCc2[nH]cnc23)c1OC	-	0
COc1cc(NS(=O)(=O)c2ccc(NC(=S)NC(=O)CC(C)C)cc2)nc(OC)n1	0	0
CCOC(=O)C1=C(C)N(c2ccccc2)C(=O)/C1=C\c1ccco1	0	-6
CC1CCCN(CCOCCOc2ccc(Br)cc2Cl)C1 (stereo not drawn)	-	0
CCn1nc(C)c(NC(=O)CC23CC4CC(CC(C4)C2)C3)c1C	21	0
CCOC(=O)C(C)(C)N(Cc1ccccc1C)S(=O)(=O)c1ccc(Cl)c([N+](=O)[O-])c1	0	-7.2
COc1cc2[nH]c(=O)n(CCCCCC(=O)N3CCN(c4ccccc4)CC3)c(=O)c2cc1OC	0	-8.3
COc1ccc(N2CCOCC2)c(NC(=O)COc2cccc(C)c2C)c1	-	0
O=C(CP(=O)(c1ccccc1)c1ccccc1)N/N=C/c1cc(Br)cc(Br)c1O	0	0
CC(=O)c1ccc(N2CCN(S(=O)(=O)c3ccc(-c4cnc(C5CC5)o4)cc3)CC2)cc1	-	0
CN(C)/C=C(/C#N)C(=O)c1cccc(Oc2ccc(C(C)(C)C)cc2)c1	0	-7.8
C=CCn1c(=O)c(C(=O)NCc2ccc(Cl)cc2)c(O)c2ccccc21	0	-6
O=C(NNC(=O)c1ccc(-c2ccccc2)cc1)Nc1ccc(F)cc1F	-	0
Cc1ccc(C(=O)OCN2C(=O)c3ccccc3C2=O)o1	0	0
COc1ccc(N(C(=O)c2snc(C(N)=O)c2N)C(C(=O)NC2CCCCC2)c2ccc(C)o2)cc1 (stereo not drawn)	-	0
COc1ccc(CCN2C(=O)CC(N3CCN(C/C=C/c4ccccc4)CC3)C2=O)cc1OC (stereo not drawn)	0	0
CC(CCc1ccc(O)cc1)NCCc1ccc(O)c(O)c1 (stereo not drawn)	0	0
CCCCC1(Cc2cccc([N+](=O)[O-])c2)C(=O)N(c2ccccc2)N(c2ccccc2)C1=O	0	-6.9
COC(=O)c1ccccc1NC(=O)c1cc2sccc2n1C	0	-6.1
Cc1ccc(CCNC(=O)C2CCN(S(=O)(=O)c3ccc4c(c3)NC(=O)CO4)CC2)cc1	-	0
C=CCn1c(COc2ccccc2)nnc1SC(C)C(=O)N/N=C/c1cc(Cl)ccc1O (stereo not drawn)	0	-7.6
O=C(O)c1cc(-c2ccc(Br)s2)nc2ccccc12	-	0
COc1ccc(CNC(=O)C2CCC(CNc3c(N4CCC(C)CC4)c(=O)c3=O)CC2)cc1 (stereo not drawn)	-	0
O=C(Cc1ccc(F)cc1)Nc1nccs1	-	0
COc1cc(/C=C2\C(=O)ON=C2c2ccccc2)cc(Cl)c1O	0	0
SMILES	KCNQ2 pot	KCNQ2 block
CC(=O)N1c2ccc(S(=O)(=O)N(C)CC(=O)NC3CCCCC3C)cc2CC1C (stereo not drawn)	0	0
Cc1cc(C)c(S(=O)(=O)N(C)CC(N)=O)c(C)c1	0	-5.6
CN(C)S(=O)(=O)c1cccc(C(=O)Nc2ccccc2N2CCCCC2)c1	-	0
CCOc1ccc(NS(=O)(=O)c2ccc(NC(C)=O)c(OC)c2)cc1	-	0
Cc1ccc(S(=O)(=O)NC2c3cccc4cccc(c34)C2Sc2ncccn2)cc1 (stereo not drawn)	0	-7.05
C=CCNC(=S)NNC(=O)c1ccc(C)c(Cl)c1	-	0
O=[N+]([O-])c1ccc(S(=O)(=O)N2CCN(c3ccc(N4CCOCC4)nn3)CC2)cc1	-	0
Cc1ccc2nc3c(cc2c1)c(NC(=O)c1ccccn1)nn3CC(C)C	0	-7.5
O=C(NCCOc1ccc(Cl)cc1)c1ccc2ccccc2n1	0	-6.3
O=C(NC1CCCCCCC1)c1cc(-c2ccccn2)nc2ccccc12	-	0
C[C@@H]1CC=C[C@H]2[C@H]1C(=O)N(Cc1ccccc1)[C@H]2c1ccc(-c2ccoc2)cc1F	0	-6.93
O=C(/C=C/c1cccc(F)c1)NC1CCN(Cc2ccccc2)CC1	0	0
NC(=O)c1nsc(C(=O)N(c2cccc(F)c2)C(C(=O)NCC2CCCO2)c2ccc3ncccc3c2)c1N (stereo not drawn)	-	0
CCS(=O)(=O)c1nc(S(=O)(=O)c2ccc(C)cc2)c(N2CCC3(CC2)OCCO3)s1	0	0
O=C(CN(c1ccc(Cl)cc1)S(=O)(=O)c1ccccc1)N1CCN(c2ccccc2)CC1	0	-7.41
CCC(c1nnnn1C(C)(C)C)N(Cc1cccs1)Cc1cc2cc(C)c(C)cc2n2nnnc12 (stereo not drawn)	0	-5.9
COc1ccc(C2CC(c3cccs3)=Nc3ccccc3S2)cc1 (stereo not drawn)	0	-5.96
COc1ccc(C(C)=O)cc1COC(=O)c1cc(=O)c2ccccc2o1	0	0
Cc1cccc(NC(=O)c2cnn(-c3ccccc3)c2C)c1C	-	0
C=CCNC(=O)/C(C#N)=C/c1ccc(C(=O)O)cc1	0	0
CCOc1ccccc1NC(=O)CSc1ccc([N+](=O)[O-])cc1	-	0
CCOc1ccc(N(Cc2ccc(OC)cc2)C(=O)c2ccco2)cc1	-	0
CCCCC(=O)Nc1ccccc1N1CCOCC1	0	0
O=C(Nc1ccccc1Cl)c1cc(=O)c2ccccc2o1	0	0
